Assay outcomes deposited in PubChem BioAssay by National Center for Advancing Translational Sciences (NCATS).
HCMV inh = inhibitors of human cytomegalovirus; HFF cells, HCMV-luciferase reporter, 72 h; active compounds read low; activity change, negative = inhibition, % at 57.5 µM; 410,000 tested, 4.5% active; AID 1259415; in the data active means activity change below about -60%; inconclusive means no clear call, values can overlap the other calls; inactive means above about -39%; further: on the % scale 0 is the no-effect control and ±100 the full control effect
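Two compound doses tested in HFFs infected with HCMV-luciferase, MOI 1 PFU/cell, 72 h at 37C. Lysate luminescence read with OneGlo; data normalized against buffer-only and 10uM Salinomycin inhibitor controls.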
Pf growth 96h = inhibits malaria parasite growth, 96 h; AID 504834; 320,000 tested, 6.9% active; Potency, µM (titrated, usually from 28.7 µM), for the others: top-dose activity change, negative = inhibition, most hits filed as inhibitors; P. falciparum luciferase reporter growth, 96 h; further: potency means the concentration at half of the fitted maximal effect; on the % scale 0 is the no-effect control and ±100 the full control effect
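Luminescence readout: decreased luciferase signal marks inhibited growth of reporter-expressing P. falciparum in infected red cells (2% hematocrit, 0.05% parasitemia final), exposed to compound two generations (96 h, 37 C, 5% CO2).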
Cycloheximide cs = counter-screen for Shiga toxin inhibitors: cycloheximide protein synthesis inhibition; cell reporter, cycloheximide protein synthesis inhibition counterscreen; 300,000 tested, 12% active; max response, %; in the data active means max response mostly above about 13%, no sharp cut-off; inactive means mostly below about 14%; further: read at 38.3 µM for the half of the compounds with a filed dose; 0% is about no effect
Pf growth 48h = inhibits P. falciparum growth in the first generation, 48 h. P. falciparum luciferase growth in erythrocytes, 48 h. Potency, µM (top dose mostly 28.7 µM), without a hit: at the top dose activity change, negative = inhibition, most hits filed as inhibitors. 310,000 tested, 5.9% active. AID 504832; further: potency means the concentration at half of the fitted maximal effect; on the % scale 0 is the no-effect control and ±100 the full control effect
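Compounds are pin-transferred into medium, infected erythrocytes (2% hematocrit, 0.1% parasitemia final) are added, and plates sit one parasite generation at 37 C in 5% CO2. Detection reagent is then added and luminescence measured.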
Shiga toxin inh = inhibitors of Shiga toxin in Vero cells. Vero cells, Shiga toxin protein synthesis inhibition reporter. inhibition, % at 38.7 µM. 290,000 tested, 9.2% active; in the data active means inhibition mostly above about 28%, no sharp cut-off; inactive means mostly below about 43%; further: 0% is about no effect
* hit, by the source's call; u = inconclusive; x = not tested or not shown; ! = not confirmed by another sample; [ ] = remark or other dose. Rows were chosen to be rich in hits. Some 20% of all compounds tested hit in one or more screens of this group. Unless noted, the call rests on the fitted dose curve; in most records, active means well fitted inhibition curve with a large enough effect; inconclusive means small, poorly fitted or top-dose-only effect, or another doubt; inactive means no such curve, though single readings can be large or run the other way.

SMILES	HCMV inh	Pf growth 96h	Cycloheximide cs	Pf growth 48h	Shiga toxin inh
CCOc1ccc(NC(=O)CSc2nnc3c(C)cc4ccccc4n23)cc1	9	x	x	x	x
COc1ccc(S(=O)(=O)N(CC(=O)NCCSCc2ccccc2)c2ccc(C)cc2)cc1	-4	x	x	x	x
CC(C)(C)C(=O)c1cnc(Nc2ccccc2Cl)s1	66	157%	59*	77%	67*
COc1ccc(-n2ncc3c(Nc4cccc(C)c4)ncnc32)cc1	-18	20%[5.75 µM]	15*	65%	109*
CCN(CC)c1ccc(C(=O)Nc2cccc(F)c2)cc1	-24	25%	28*	5%	42
O=C(Cc1cccs1)Nc1ccc(S(=O)(=O)Nc2ncccn2)cc1	-30	45%	-1	0%	-14
O=C(NCCc1ccccc1)c1ccc(Nc2nc3ccccc3n3nnnc23)cc1	-20	x	x	x	x
CCOc1ccc(S(=O)(=O)Nc2nc3ccccc3nc2-n2ccc(=NC(=O)c3ccccc3C)cc2)cc1	u	u	-2	u	-17
COc1ccc(NC(=O)CSc2oc(-c3cccs3)nc2S(=O)(=O)c2ccc(Br)cc2)c(OC)c1	21	x	x	x	x
O=c1c2ccccc2oc2ccc(Oc3ccccc3)cc12	114	78%	41*	109%	42*
CCc1cnc2c(c1SCc1cc(OC)cc(OC)c1)c(=O)n(C)c(=O)n2C	12	x	x	x	x
Cc1ccccc1Nc1ncnc2c1cnn2-c1ccccc1	74	3%	48*	-16%	70*
CC(C)NC(=O)C1CCC(Cn2c(=O)c3sccc3n(CC(=O)Nc3ccccc3)c2=O)CC1 (stereo not given)	-5	x	x	x	x
COC(=O)C1=C(N)OC2=C(C(=O)CCC2)C1c1ccc2c(c1)OCO2 (stereo not given)	23	-15%	-2	20%	-8
C=C(c1ccccc1C)[n+]1ccccc1	9	1.7µM*	-3	4.7µM*	x
Cc1ccc(O)c(NC(=O)CCS(=O)(=O)c2nc(-c3cccs3)cc(C(F)(F)F)n2)c1	-99.8*	x	x	x	x
CCCCN(CCCC)c1ncnc2c1cnn2-c1cccc(C)c1	10	x	x	x	x
COc1ccccc1N(CC(=O)NCCSCc1ccccc1)S(=O)(=O)c1ccc(C)cc1	-63*!	2.6µM*	-3	u	-10
Cc1ccc(-n2ncc3c(Nc4ccccc4C)ncnc32)cc1	-3	x	x	x	x
O=C(O)c1cccc(C(=O)O)c1S(=O)Cc1ccccc1 (stereo not given)	-66.0*	x	x	x	x
CC(C)(C)c1ccc(SCCc2cccnc2)cc1	86	117%	44*	224%	110*
O=c1[nH]c2ccc(Cl)cc2c(O)c1-c1ccccc1	-7	-10%	27*	37%	78*
Cc1cccc(-n2ncc3c(Nc4ccc(F)cc4)ncnc32)c1	-9	u	44*	u	52*
CC(C)Nc1ncnc2c1cnn2-c1ccccc1	214	81%	23*	171%	24*
COC(=O)c1ccc(Nc2ncnc3c2cnn3-c2cccc(C)c2)cc1	45	u	10	7%	9
SMILES	HCMV inh	Pf growth 96h	Cycloheximide cs	Pf growth 48h	Shiga toxin inh
COc1cc(C(=O)c2cc3c(cc2C)OCO3)cc(OC)c1OC	-67.8*	x	x	x	x
Fc1ccc(SCCc2ccncc2)cc1	40	15%	3	7%	-2
CCc1ccccc1CC1CN(Cc2ccccc2)Cc2ccccc2N1c1ccc(OC)cc1 (stereo not given)	13	x	x	x	x
O=C(NCc1nnc(SCC(=O)N2CCCC2)o1)c1ccccc1	-1	26%	0	-12%	33
Cc1cccc(-n2ncc3c(N(C)Cc4ccccc4)ncnc32)c1	18	99%	57*	72%	97*
COC(=O)C(NC=O)C(O)(Cc1ccccc1)C(F)(F)F (stereo not given)	34	-11%	57*	46%	74*
Cc1cccc(-n2ncc3c(N)ncnc32)c1	72	-3%	52*	3%	93
O=C(Cc1cccs1)Nc1cccc(-c2nc3cc4ccccc4cc3[nH]2)c1	-88*	207%	68*	45%	120*
c1ccc(SCCc2ccncc2)cc1	11	30%	20*	41%	15
O=C(Cc1cccs1)Nc1ccc(C(=O)O)cc1	-77*	x	3	-9%	5
COC(=O)C(O)(NC(=O)OCc1ccccc1)C(F)(F)F (stereo not given)	10	37%	1	0%	-4
CN(C)c1cccc(C(=O)Nc2cccc(F)c2)c1	90	-7%	41*	-31%	68*
NNC(=O)CSc1c(-c2ccccc2)c2cc(Cl)ccc2[nH]c1=O	u	13µM*	2	u	5
CCOc1ccccc1N(C)S(=O)(=O)c1ccc2c(c1)CCN2C(=O)CCC(=O)O	22	25%	-3	-33%[0.00184 µM]	-5
CCCCCCCCCCCCCC[N+](C)(C)Cc1ccccc1	x	2.69µM*	x	1.69µM*	x
CCOc1cccc(NC(=O)Cc2cccs2)c1	-1	22%	13	36%	41*
COC(=O)C1=C(N)N(c2ccc(F)cc2)C2=C(C(=O)CCC2)C1c1ccc2c(c1)OCO2 (stereo not given)	-30	65%	-2	10µM*	-2
c1ccc(-n2ncc3c(NC4CCCCCC4)ncnc32)cc1	44	67%	45*	130%	62*
O=C(Cc1cccs1)Nc1ccc(F)cc1	15	u	10.0*	27%	8
O=C(c1ccc(Cl)c(Cl)c1)c1cnc(Nc2ccccc2)s1	-24	75%	11	31%	-4
CCCCN1C(=O)CN(C2CCCCC2)C(=O)C1c1ccc(OC(C)C)c(OC)c1 (stereo not given)	-10	x	x	x	x
CC(C)NS(=O)(=O)c1ccc(NC(=O)Cc2cccs2)cc1	58	73%	24*	39%	40*
COc1ccc(/C=C2/CSC/C(=C/c3ccc(OC)c(OC)c3)C2=O)cc1OC	-101.2*	x	x	x	x
Clc1ccccc1Cl	x	16%	x	-3%	x
COc1ccc(NC(=O)C2CCCN(c3ncnc4onc(C)c34)C2)cc1OC (stereo not given)	-14	x	x	x	x
SMILES	HCMV inh	Pf growth 96h	Cycloheximide cs	Pf growth 48h	Shiga toxin inh
CCCCOCCCNC(=O)C[C@@H]1C[C@@]2(C(=O)OC)CC(C)(C)CC=C2N(Cc2ccco2)C1=O	-31	x	x	x	x
CC(=O)Nc1cccc(NC(=O)Cc2cccs2)c1	29	u	-1	-4%	-7
Cc1cccc(-n2ncc3c(NC(C)C)ncnc32)c1	57	224%	53*	162%	79*
CCOC(=O)C1CCCCN1C(=O)/C(=C/c1ccc(OC)cc1)c1ccc(OC)c(OC)c1 (stereo not given)	-3	x	x	x	x
C=C(c1ccccc1Cl)[n+]1ccccc1	-60*	1.7µM*	0	2.9µM*	x
CCOc1ccc(NC(=O)C(C)NS(=O)(=O)c2ccc(NC(C)=O)cc2)cc1 (stereo not given)	-36	32%	-2	-8%	-10
CN(C)C(=O)c1ccc(NC(=O)c2ccc(-c3ccc(Cl)cc3)o2)cc1	u	u	x	4%	x
NNc1ncnc2c1cnn2-c1ccccc1	56	x	38*	u	42
